About 83,000 compounds went through this panel and 20% of them were active in at least one assay; those are over-represented in the sample as a whole.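 For each line, cells grew in 96-well plates with the test compound present at a single concentration for 48 hours.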 The source made the active and inactive calls. Rule for the calls: active = growth percent below 10; inactive = the rest.

This assay concerns HL-60(TB) leukemia. As to the kind of experiment: NCI-60 one-dose screen, 48 h (100 = growth as untreated, 0 = no growth, -100 = all killed). The conditions noted are these: 10 µM unless noted.
Take `Cn1cc(-c2nonc2-c2c[nH]c3ccc(F)cc23)c2cccnc21`: the growth was 91.7% (inactive).

As to `CC(C)(C)CC(C)(C)NC(=O)Nc1ncccc1OCc1ccccc1`, the growth is 90.5% (inactive). The same measure for `Cc1ncc(C(=O)Nc2ccc(CN3CCN(C)CC3)c(C(F)(F)F)c2)cc1C#Cc1ccc(N)nc1`: 17.6% (inactive). As for `CC[C@H](Nc1ncnc2nc[nH]c12)c1nc2cccc(F)c2c(=O)n1-c1ccccc1`, the growth was 66.8% (inactive).

In the case of `CC1=CCC(OC(=O)C(C)(C)CC(O)(C(C)O)C(O)C2(C)C=CC(Cc3ccc(C(C)C)cc3)(C(C)C)CC2)(C(C)C)CC1` (stereo not given), the growth is 95.9% (inactive). Turning to `O=c1onc(-c2ccccc2)c2ccccc12`, the growth was 86.8% (inactive). The same measure for `CCN(CC)CCn1c(=O)c2cc(OC)c(OC)cc2c2ccc3cc4c(cc3c21)OCO4`: 3.79% (active); for `O=C1Nc2ccc(Br)cc2C1=O`: 99.6% (inactive). Regarding `COc1cc(OCc2cccc(-c3ccccc3)c2C)cc(OC)c1CN1CCCCC1C(=O)NCCOCCOCCN` (stereo not given), the growth was -42.4% (active).

In the case of `CCN(CC)CCNC(=O)c1ccc(NC(C)=O)cc1`, the growth is 110% (inactive).

Turning to `Brc1ccc2[nH]cc(-c3nc(-c4c[nH]c5ncccc45)cs3)c2c1`, the growth was 32.7% (inactive). Take `c1ccc2[nH]c(-c3ccc(Nc4nc(N5CCCCC5)nc(N5CCOCC5)n4)cc3)nc2c1`: the growth is -22.7% (active). Turning to `Cc1ccc2c(-c3cc(-c4ccccc4)nc(N)c3C#N)cc(=O)oc2c1`, the growth is 117% (inactive). For `O=C(Nc1ccc(-n2ccc3c(NC(=O)c4ccccc4)ncnc32)cc1)c1cccc(C(F)(F)F)c1`, the growth is 43.9% (inactive). For the compound `O=C(Nc1ccc(OCc2nnc(-c3ccc(Cl)cc3)o2)c(F)c1)Nc1ccc(Cl)c(C(F)(F)F)c1`, the growth is -18.5% (active). `CCN(c1ccc(C(=O)N2CCN(c3ccccc3)CC2)cc1)S(C)(=O)=O`: the growth is 99.4% (inactive). Regarding `COc1ccc(-c2nc(/C=C3\SC(=NCc4ccccc4)NC3=O)c3ccccn23)cc1`, the growth was -7.59% (active). Regarding `C[C@@]1(CCC#N)[C@H]2CC[C@@H]3[C@H]4[C@H](C(=O)/C=C/c5cccnc5)CC[C@]4(C#N)CC[C@@]3(C)[C@]2(C)CC[C@H]1C(=O)/C=C/c1cccnc1`, the growth was 46% (inactive).

As for `COc1ccc2c(c1OC)O/C(=C\c1ncc([N+](=O)[O-])n1C)C2=O`, the growth is -7.92% (active).

Take `CN1C2CCC1/C(=C\c1ccc(Cl)cc1)C1=C2[C@@H](c2ccc(Cl)cc2)C(C#N)=C(N)O1` (stereo not given in full): the growth is 81.8% (inactive).

With `C=C1C(=O)O[C@H]2[C@H]1CC/C(COC(=O)n1ccnc1C)=C\CC[C@@]1(C)O[C@@H]21`, the growth is 83.2% (inactive).

In the case of `OCCNc1nc(NCCO)nc(Nc2ccc(C3=NN(c4cc(Cl)cc(Cl)c4)C(c4ccccc4)C3)cc2)n1` (stereo not given), the growth was 61.7% (inactive). As to `COc1cc(NS(=O)(=O)c2ccc(-c3cnc(C4CC4)o3)cc2)ccc1F`, the growth is 1.92% (active). In the case of `NC1=NN=C2N(N)C(=O)c3cnn(-c4ccccc4)c3N2c2nc(-c3ccccc3)cc(-c3ccccc3)c21`, the growth was 105% (inactive).

Turning to `CN(C)CCOC(=O)Nc1ccccc1Cl`, the growth was 112% (inactive). For `COc1ccc(C2Nc3c(c(C(C)(C)C)nn3-c3ccccc3)C(=O)CS2)cc1` (stereo not given), the growth is 129% (inactive). With `COc1ccc(C(=O)c2cc(OC)c(OC)c(OC)c2)cc1/C=C/C(=O)c1ccc(O)cc1`, the growth is 14.2% (inactive). Under `CCCOC(=O)N[C@H]1CCc2cc(OC)c(OC)c(OC)c2-c2ccc(SC)c(=O)cc21` stands -39.7% (active); under `CCOC(=O)C(Br)=P(c1ccccc1)(c1ccccc1)c1ccccc1`, 94.2% (inactive). Take `CSc1nc2ccc(C)cc2cc1/C=N/O`: the growth is 91.6% (inactive).

With `COc1ccc(C(=NN=C(N)N)c2ccc(OC)cc2)cc1`, the growth was 15.5% (inactive). The same measure for `CC1(C)C(=O)/C(=C\c2cccnc2)C[C@]2(C)[C@H]3CC=C4[C@@H]5C[C@@](C)(C(=O)O)CC[C@]5(C)CC[C@@]4(C)[C@]3(C)CC[C@@H]12`: 104% (inactive). With `CC1(C)CC[C@]23CC[C@]4(C)[C@H](CC[C@@H]5[C@@]6(C)CCNCC(C)(C)[C@@H]6CC[C@]54C)[C@H]2[C@H]1OC3`, the growth was 23.6% (inactive). With `COc1cccc(NC(=O)c2sc3nc4c(cc3c2N)C(O)CCC4)c1` (stereo not given), the growth was -16.8% (active). Take `O=C(N/N=C/c1ccc([N+](=O)[O-])o1)c1ccc(O)cc1`: the growth was 19.8% (inactive). As to `CC(=O)c1ccc2oc(=O)n(Cc3ccc(C#N)cc3)c(=O)c2c1`, the growth was 109% (inactive). On to `O=C(N/N=C/c1ccncc1)c1ccc(C(F)(F)F)nc1Nc1cccc(C(F)(F)F)c1`, for which the growth is -16.7% (active).

Take `CCOC(=O)c1c2c(n3cccc(Cl)c13)C(=O)c1ncccc1C2=O`: the growth is 34% (inactive).

For the compound `Cc1ccc(O)c(C(=O)c2ccccc2Cl)c1`, the growth was 112% (inactive). Regarding `Cc1ccc(C(NC(=O)c2ccccc2)c2ccc3cccnc3c2O)cc1` (stereo not given), the growth was -21% (active).

Source of the values: PubChem BioAssay (NCI).
